Reference: article PMC7819943, “Rice protein-binding microarrays: a tool to detect cis-acting elements near promoter regions in rice”
Over roughly 39,000 sequences, “fluorescence intensity (a.u.)” has its median near 4,300; the highest 2% begin near 39,000. The list comes from a sample in which the highest values are over-represented; it also holds similar and randomly drawn sequences.

Molecular target: T1, OsSMF1 (Oryza sativa, UniProt Q6ZLB0 1-436)
T1 sequence: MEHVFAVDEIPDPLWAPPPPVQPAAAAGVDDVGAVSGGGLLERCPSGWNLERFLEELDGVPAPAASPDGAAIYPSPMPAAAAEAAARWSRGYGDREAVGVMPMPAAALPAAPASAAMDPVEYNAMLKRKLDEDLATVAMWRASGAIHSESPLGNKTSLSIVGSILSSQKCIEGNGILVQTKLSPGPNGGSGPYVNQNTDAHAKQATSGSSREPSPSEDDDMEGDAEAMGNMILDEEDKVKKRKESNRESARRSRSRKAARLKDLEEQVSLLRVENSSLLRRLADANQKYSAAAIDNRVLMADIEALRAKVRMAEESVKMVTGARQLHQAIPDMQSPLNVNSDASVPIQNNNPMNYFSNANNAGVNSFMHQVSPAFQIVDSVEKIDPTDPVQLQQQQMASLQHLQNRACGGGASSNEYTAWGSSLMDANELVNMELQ
Experiment: protein-binding microarray (RPBM); PBS, 2% BSA, 51.3 ng/ul salmon testes DNA, 50 uM zinc acetate, 200 nM TF, 25 C, 1 h; high values mean tight binding
Settings: protein: recombinant; tags: N-terminal polyhistidine and DsRed monomer fusion (pET32a); chain copies: 2; label: CyDye5-dUTP incorporated in the synthesized complementary strand; 3' TTTTT single-stranded linker to array surface; dsDNA, one strand shown
In short: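 Binding signal is reported as fluorescence intensity per feature (arbitrary units) from an Axon 4000B scanner. Incubation used 200 nM of each Ni–NTA-purified, N-terminally polyhistidine- and DsRed-fused transcription factor from E. coli BL21-CodonPlus on a double-stranded custom Agilent array for 1 h at 25 °C, with 50 µM zinc acetate in the buffer, followed by washing.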

Compared with “CCGGGGTGTCAGAAATCCAGGCCCACCCGTCAGCGACGCGCGGAGTCACCTAGTGCAG”, “AAATCTCTCTCCACCCTTTCAGCGCGCCACGTGTCCCACACGGAGTCACCTAGTGCAG” is higher in binding signal: 4130 fluorescence intensity (a.u.) for the first, 18900 fluorescence intensity (a.u.) for the second.

Going from “CAAAATACTCAAGCGGCGGCATTGTCATCTTCCTCCTCCCCGGAGTCACCTAGTGCAG” to “AATGCCAAGTGGCAGCCTATGAGCGTTTGTAGCATGCCATCGGAGTCACCTAGTGCAG”, the binding signal rises from 3550 fluorescence intensity (a.u.) to 41200 fluorescence intensity (a.u.).

First: GAGTATTTGGCATGGTTGTAGCGTTGGTGACCTGAGTCATCGGAGTCACCTAGTGCAG
Second: TGCTATGCTATGGCAAGAACATCTTGAGCCATGACATCATCGGAGTCACCTAGTGCAG
The binding signal of the first is higher: 7270 fluorescence intensity (a.u.) for the first, 4390 fluorescence intensity (a.u.) for the second.

First: TCTGTTTAGTTACATCACTGATGGTCTTGATTTCGCAGTGCGGAGTCACCTAGTGCAG
Second: CTGCACTACGCCGCAGACGAACTGACGTGGTCGTATAAAACGGAGTCACCTAGTGCAG
The binding signal of the first is lower: 4040 fluorescence intensity (a.u.) for the first, 5790 fluorescence intensity (a.u.) for the second.

Going from “CCCTGGGTGGTTTTGGAGGTGGTTTTGGTTGACGTGGCGCCGGAGTCACCTAGTGCAG” to “GGTCAAGAGCGCATCCAGCATGTCGTCGTGTACCTGACCGCGGAGTCACCTAGTGCAG”, the binding signal falls from 21400 fluorescence intensity (a.u.) to 3720 fluorescence intensity (a.u.).

Compared with “TAGGTTAGTGGTGGCTGGGTCGTCACGTCATTGCATTGCACGGAGTCACCTAGTGCAG”, “TGTAGTGTTACAGTATGCCACGTCATCATGCTACGCTATTCGGAGTCACCTAGTGCAG” is higher in binding signal: 3270 fluorescence intensity (a.u.) for the first, 43900 fluorescence intensity (a.u.) for the second.

First: CCATGGCGGGGTGTATTGTTGTTGTATTTGGGGTTCTGGTCGGAGTCACCTAGTGCAG
Second: AGTAGTATTGGCTTGGGGTGTTGCCACGTCATCACCTGGTCGGAGTCACCTAGTGCAG
The binding signal of the first is lower: 3630 fluorescence intensity (a.u.) for the first, 55000 fluorescence intensity (a.u.) for the second.

Compared with “AGATTTTGGGTGTGTTTGGTTGCTTGCATTGTTTTAGTCTCGGAGTCACCTAGTGCAG”, “TAGTGTTTGTTTTGGGTTGTGCTCAGCTTAGCTCTGGTGTCGGAGTCACCTAGTGCAG” is higher in binding signal: 3300 fluorescence intensity (a.u.) for the first, 39800 fluorescence intensity (a.u.) for the second.

First: GTGGTGTTACGCTACTCGTGCAGTAGTGCCTCATCATGGGCGGAGTCACCTAGTGCAG
Second: TTTAGCTCTCGTCGATGTGGTGTTTGTTGGGTTTTCCCTTCGGAGTCACCTAGTGCAG
The binding signal of the first is lower: 3500 fluorescence intensity (a.u.) for the first, 3670 fluorescence intensity (a.u.) for the second.

Compared with “TTGTTCCTTTACAGTTTACAGTCATCTCTATTGTAGTATTCGGAGTCACCTAGTGCAG”, “ACTCTGCCGGCAGGCGTACGTGTGTCCCGGCATTTGGTCGCGGAGTCACCTAGTGCAG” is higher in binding signal: 4220 fluorescence intensity (a.u.) for the first, 4500 fluorescence intensity (a.u.) for the second.

Compared with “TCTTCCAAATGAACTGGCAATATACTTGTACACGTTCTGTCGGAGTCACCTAGTGCAG”, “ATTCACAGGCCTTTCTTAATTAAAACGGTAGATGGAGCAACGGAGTCACCTAGTGCAG” is higher in binding signal: 3190 fluorescence intensity (a.u.) for the first, 28400 fluorescence intensity (a.u.) for the second.

Compared with “TTGCCGTATCGGCTCGCCTGAAAGCGTGTCATTAGCATGACGGAGTCACCTAGTGCAG”, “GCACATGACTGTGCAAACGCTGTTCCTGATCTGAGTAAGACGGAGTCACCTAGTGCAG” is higher in binding signal: 3950 fluorescence intensity (a.u.) for the first, 4170 fluorescence intensity (a.u.) for the second.

Going from “CGGCCGCGACACGCACACGCCCACCCCACGCCCGCCGCGCCGGAGTCACCTAGTGCAG” to “GGTCTTGGTAGCCACCGTGTACGGCCTCTGCGGCATGCAGCGGAGTCACCTAGTGCAG”, the binding signal rises from 3140 fluorescence intensity (a.u.) to 3770 fluorescence intensity (a.u.).

First: ATGTTATCGTGCTAGTGTCAGCACATTCTCACTGATATTACGGAGTCACCTAGTGCAG
Second: GTAAGGCGTCCATGTGATGTCATTGTTGATGGGCAAGTGCCGGAGTCACCTAGTGCAG
The binding signal of the first is lower: 5330 fluorescence intensity (a.u.) for the first, 6430 fluorescence intensity (a.u.) for the second.

Going from “CGCATCGCATCTATGACTGGAGAGTGTATCTTTGCTTGCACGGAGTCACCTAGTGCAG” to “TCACCAGCGTCCGGTCAGCCATGGCGCTGAGTGGCCTCTTCGGAGTCACCTAGTGCAG”, the binding signal rises from 3180 fluorescence intensity (a.u.) to 21000 fluorescence intensity (a.u.).

Going from “TACTTCTTCTAAATGCTATAGCCAGGGAATGCAAACGAGACGGAGTCACCTAGTGCAG” to “AAAATGTGAATCTTTTGTATAGCCAGCTTCTTCTAAAACACGGAGTCACCTAGTGCAG”, the binding signal falls from 42000 fluorescence intensity (a.u.) to 24900 fluorescence intensity (a.u.).

First: AATTGATTTCTCTATAGACAAATAGGGAATGCCAGATTGACGGAGTCACCTAGTGCAG
Second: CTGCGCCATCCACGCCAAGCGCGTCACCATCATGCCCAAGCGGAGTCACCTAGTGCAG
The binding signal of the first is higher: 20100 fluorescence intensity (a.u.) for the first, 6140 fluorescence intensity (a.u.) for the second.

Compared with “TTCATATCATATACGTACACGTGGAATAATTTGTAATTATCGGAGTCACCTAGTGCAG”, “CTCGGGGTTAAGCAGAGGTTATCGTCCCCGCCGCAGGTTACGGAGTCACCTAGTGCAG” is lower in binding signal: 9010 fluorescence intensity (a.u.) for the first, 4020 fluorescence intensity (a.u.) for the second.

Compared with “AAACGAATCTAGGAATATATGTGACACATCATAGTACTACCGGAGTCACCTAGTGCAG”, “AACACACTAGTAATACGAATCTGAATATGGTACTAGGATACGGAGTCACCTAGTGCAG” is higher in binding signal: 4370 fluorescence intensity (a.u.) for the first, 64200 fluorescence intensity (a.u.) for the second.

Going from “ACTAGGATGTCACAACAGCCAAACCATCCATATACTGCCACGGAGTCACCTAGTGCAG” to “TTCCAACACTAGGATGGTATATGAACCACCAGGATACAAACGGAGTCACCTAGTGCAG”, the binding signal rises from 3170 fluorescence intensity (a.u.) to 41800 fluorescence intensity (a.u.).

First: AGTACTGGATGTGACACATCCTGGTACTACGAATCTGAACCGGAGTCACCTAGTGCAG
Second: CCGGATATGTTCTCGTAGTTTATATACGTTCATGATGACACGGAGTCACCTAGTGCAG
The binding signal of the first is higher: 3910 fluorescence intensity (a.u.) for the first, 3450 fluorescence intensity (a.u.) for the second.

First: ATATTCATATGACATGACACGTAAATGTCACGTAGGATATCGGAGTCACCTAGTGCAG
Second: CCACAAACCAAACCAACCCAAGATATCCTGATGAACCAAACGGAGTCACCTAGTGCAG
The binding signal of the first is lower: 3700 fluorescence intensity (a.u.) for the first, 35300 fluorescence intensity (a.u.) for the second.

“TTCAGGATGAATGGTACGTAACATGATAGGACACTATTCACGGAGTCACCTAGTGCAG” was tested, and the binding signal was 48700 fluorescence intensity (a.u.).
